From PubChem BioAssay
An excerpt weighted towards active compounds, which were near 7.3% of everything screened.
FMDV antiviral: High Throughput Screening for Foot and Mouth Disease Virus Antivirals; FMDV antiviral cell-based qHTS; Potency, µM (doses to about 57.9 µM), for the others: top-dose activity change, negative = inhibition, most hits filed as inhibitors; hit rate 1.2% among 410,000; calls by dose curve; tested in HEK293T cells; further: read-out not given here; potency means the concentration at half of the fitted maximal effect; nearly all actives have a fitted effect of over 45% in size
HCMV inh: qHTS Assay for inhibitors of the human cytomegalovirus (HCMV); hit rate 4.5% among 410,000; HFF cells, HCMV-luciferase reporter, 72 h; active compounds read low; activity change, negative = inhibition, % at 57.5 µM; in the data active means activity change below about -60%; inconclusive means no clear call, values can overlap the other calls; inactive means above about -39%
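Inhibition of viral replication was scored as loss of reporter luminescence in HFFs infected with HCMV-luciferase (MOI 1 PFU/cell) for 72 h; compounds tested at 2 doses, normalized to buffer and Salinomycin controls.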
HCV inhibitor: qHTS Assay for Inhibitors of Hepatitis C Virus (HCV) | Huh7.5.1 HCVcc-Cre infection, luciferase reporter, 44 h | Potency, µM (highest dose often 41.8 µM), without a hit: top-dose activity change, negative = inhibition, most hits filed as inhibitors | hit rate 3.4% among 340,000 | AID 651820, 2012; further: potency means the concentration at half of the fitted maximal effect
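Reporter virus HCVcc-Cre (~0.5 moi) infects cells exposed to compound; seeding density 1,000 cells/well with 4 h settling beforehand. Luminescence, 15 sec read, taken 44 h post-infection following a 15 min RT substrate incubation.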
AmpC no deterg: qHTS Inhibitors of AmpC Beta-Lactamase (assay without detergent) | P00811 | AmpC nitrocefin hydrolysis, absorbance 480 nm, 0.0001% Triton | Potency, µM (titrated, usually from 57.1 µM), without a hit: at the highest dose activity change, negative = inhibition, most hits filed as inhibitors | hit rate 0.52% among 330,000 | AID 485341, 2010;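 further: potency means the concentration at half of the fitted maximal effect; plate controls were no compound for no effect and no enzyme for full effect; nearly all actives have a fitted effect of over 20% in size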
Target sequence (P00811 whole entry, looked up): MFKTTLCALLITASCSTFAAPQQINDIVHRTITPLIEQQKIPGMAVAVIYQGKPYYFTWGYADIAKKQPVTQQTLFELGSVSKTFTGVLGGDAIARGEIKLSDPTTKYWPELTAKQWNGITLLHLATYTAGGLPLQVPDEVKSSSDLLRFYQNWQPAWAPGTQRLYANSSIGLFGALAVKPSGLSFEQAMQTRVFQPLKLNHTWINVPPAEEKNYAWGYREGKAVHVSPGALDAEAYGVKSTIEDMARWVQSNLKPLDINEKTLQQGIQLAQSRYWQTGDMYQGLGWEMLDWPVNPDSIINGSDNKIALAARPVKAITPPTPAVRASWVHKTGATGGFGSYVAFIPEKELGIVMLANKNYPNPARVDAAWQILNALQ
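20 mM phosphate pH 7.0 + 0.01% (detergent screen) or 0.0001% Triton X-100; 5.3 nM AmpC reagent; cpd preinc 15 min RT; nitrocefin (800 uM stock) to start; A480 q20 s × 4 min; Activity was normalised to no-enzyme and no-compound control wells.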
AmpC detergent: qHTS Inhibitors of AmpC Beta-Lactamase (assay with detergent); P00811; AmpC hydrolysis of nitrocefin, absorbance 480 nm, 0.01% Triton; Potency, µM (titrated, usually from 114 µM), inactives show top-dose activity change, negative = inhibition, actives largely listed as inhibitors; hit rate 0.041% among 370,000; AID 485294, 2010;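 further: potency means the concentration at half of the fitted maximal effect; 0% = no-compound wells and -100% = no-enzyme wells; nearly all actives have a fitted effect of over 25% in size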
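AmpC (5.3 nM in the dispensed reagent) in 20 mM phosphate pH 7.0 with 0.01% (detergent screen) or 0.0001% Triton X-100 was preincubated with compounds for 15 min at room temperature. Nitrocefin was then added from an 800 uM solution, and hydrolysis was followed at 480 nm.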
Active calls of the source: *; ? = inconclusive; nt = no result shown; + = active, no number; [ ] = another dose, or the depositor's remark. Unless noted, the call rests on the fitted dose curve; in most records, active means well fitted curve in the direction sought with a large enough effect; inconclusive means small, poorly fitted or top-dose-only effect, or another doubt; inactive means no such curve, though single readings can be large; an effect the other way counts as inactive or inconclusive. Unless noted, on the % scale 0 is the no-effect control and ±100 the full control effect.

SMILES | FMDV antiviral | HCMV inh | HCV inhibitor | AmpC no deterg | AmpC detergent
COc1ccc(/C=C/c2c(-c3ccc(OC)cc3)sc3cc(OC)c(OC)cc23)cc1 | -30% | -10 | 2.5µM* | 3% | nt
N#CCC(=O)Nc1sc2c(c1C(N)=O)CCCC2 | -6% | -62* | -4% | -40% | 0%
N=C1C(c2nc(-c3ccc(Br)cc3)cs2)=C(O)CN1NC(=O)c1ccc([N+](=O)[O-])cc1 | -2% | -102* | 2% | -29% | 1%
Cc1ccc2c(CN3CCOCC3)cc(=O)oc2c1 | 6% | -3 | 10% | -5% | -8%
Cc1csc(=O)n1CC(=O)OCC(=O)Nc1ccccc1C(C)C | -11% | 3 | 0% | -18% | 2%
CCCCCCC[n+]1ccc(-c2cc[n+](CCCCCCC)cc2)cc1 | -7% | -101* | ? | 34% | -11%
NNc1nc(C(F)(F)F)nc2ccccc12 | -1% | 22 | 11% | -13% | -1%
COc1ccc(CCn2c(C)cc(C(=O)CN3C(=O)C(=O)N(C4CCCC4)C3=O)c2C)cc1OC | -8% | -28 | 10µM* | 89% | 0%
COc1ccc(OC)c2sc(NC(=O)CCSc3ccccc3)nc12 | -25% | -20 | 10µM* | -16% | -11%
O=C(Nc1cccc(-c2nc3ccccc3o2)c1)c1ccc(N2C(=O)C3C4C=CC(C4)C3C2=O)cc1 (stereo unspecified) | 32µM* | -26 | ? | 1% | ?
Cc1ccc(NC(=O)c2ccc3c(c2)N(CC(=O)N2CCCCC2)C(=O)C(C)(C)O3)cc1 | -24% | -20 | 5.6µM* | 114% | 0%
CC(=O)c1ccc(S(=O)(=O)N2CCN(C(=O)CN3C(=O)NC4(CCCC4)C3=O)CC2)cc1 | 2% | -3 | 2% | -5% | -5%
O=[N+]([O-])/C=C/c1cc2ccccc2[nH]1 | ? | 3 | -7% | -23% | ?
CC(C)N(C(=O)[C@H]1C[C@H](CC(=O)NCCCN(C)C)C(=O)N2CCc3c([nH]c4cc(CCC(=O)N(C)C)ccc34)[C@]12C)C(C)C | -5% | -14 | 0.32µM* | 52% | nt
O=[N+]([O-])c1ccc(N/N=C2\CC3CC=CC23)c([N+](=O)[O-])c1 (stereo unspecified) | ? | 27 | 11µM* | -13% | 5%
CC(=O)c1cccc(OCC(O)CNCCOc2ccc(C)cc2)c1 (stereo unspecified) | -4% | 64 | 2% | 10% | -17%
O=C1CN(C(=O)/C=C/c2cccc(Cl)c2)c2ccccc2N1 | -11% | -22 | 14µM* | -20% | -5%
O=C(Nc1ccc(Oc2ccccc2)cc1)c1csc([C@@H]2C[C@H](O)[C@@H](CO)O2)n1 | ? | -91* | nt | nt | nt
CCC(=NCc1cc(OC)cc(OC)c1)c1c(O)n(C)c(=O)n(C)c1=O | ? | -90* | 6.3µM* | 0% | -6%
O=C(Nc1cccc(NC(=O)c2ccco2)n1)c1ccco1 | -4% | 2 | -14% | -18% | -24%
Cc1cnc(NC(=O)CCNC(=O)c2ccccc2Cl)s1 | 6% | -7 | 16% | -23% | 4%
O=C1CN(C(=O)Cn2ncc(Cl)c(Cl)c2=O)c2ccccc2N1 | ? | -95* | 5.6µM* | -13% | 6%
CC(C)Cn1cnc2c(c(-c3ccccc3)c(-c3ccccc3)n2Cc2ccco2)c1=N | ? | -28 | 11µM* | 83% | -3%
COCCNC(=O)c1ccc2c(=O)n(Cc3ccco3)c(SCC(=O)Nc3ccc(OC)cc3OC)nc2c1 | -24% | ? | ? | 90% | -7%
COC(=O)C1=C(c2cccc(OCc3ccccc3)c2)C[C@@H]2CC[C@H]1N2C(=O)NCc1ccc(N(C)C)cc1 | -13% | -19 | 13µM* | 2% | -2%
SMILES | FMDV antiviral | HCMV inh | HCV inhibitor | AmpC no deterg | AmpC detergent
Cc1ccc(S(=O)(=O)N[C@H]2CC[C@@]34CCCN3C(=O)CCC[C@H]4[C@H]2Cc2ccccc2)cc1 | nt | -18 | nt | nt | nt
O=C(COc1ccccc1F)Nc1ccc(OCc2cc(=O)n3ccccc3n2)cc1 | 16% | -61* | nt | nt | 8%
COc1cc(C(=O)N/N=c2/sc3ccccc3n2C)cc(OC)c1OC | 3% | 10 | -6% | 2% | -3%
Cc1cc(C)c(-c2csc(Cc3nc(-c4cc5ccccc5oc4=O)cs3)n2)cc1C | ? | -65* | ? | -33% | 3%
COc1ccc(Cl)cc1C(=O)NNC(=O)CNC(=O)c1ccco1 | -8% | -99* | 5% | -10% | nt
COc1ccc(-c2sc3cc4c(cc3c2C#Cc2ccc(N)cc2)OCO4)cc1 | 6% | 6 | ? | -15% | nt
